The source made the active and inactive calls. Rule for the calls: active = hit-call score of the fitted dose curve at least 0.9, where 1 is the maximum; inconclusive = response in the unintended direction; inactive = score below 0.9.
Test system: SERPINA7 (gene 6906)
Test: CCTE_GLTED_hTBG: CCTE's human Thyroxine-binding Globulin (TBG) Inhibition Assay, Great Lakes Toxicology and Ecology Division (GLTED) Lab (AID 2284343);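 note: active chemicals lower fluorescence versus DMSO baseline by displacing probe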
Method: CCTE_GLTED_hTBG is a cell-free, single-readout assay designed to test the chemicals' ability to displace T4 from the human thyroxine-binding globulin (TBG) protein. TBG is incubated in presence of test chemical for 2 hours during which disrupting chemicals displace ANSA from the TBG protein. Results read fluorescence at 380 excitation and 475 emission.CCTE_GLTED_hTBG is the assay component measured from the CCTE_GLTED_hTBG assay. It is designed to make measurements of fluorescent polarization, using a form of binding reporter, as detected with Fluorescence signals by Fluorescence technology.Data from the assay component CCTE_GLTED_hTBG was analyzed at the assay endpoint CCTE_GLTED_hTBG in the positive analysis fitting direction relative to DMSO as the negative control and baseline of activity. Using a type of binding reporter, loss-of-signal activity can be used to understand a chemical's ability to displace T4 from thyroxine-binding globulin. To generalize the intended target to other relatable targets, this assay endpoint is annotated to the 'transporter' intended target family, where the subfamily is 'hormone carrier protein'.
Human transthyretin (TTR) assay, developed at Great Lakes Toxicology and Ecology Division (GLTED) within the EPA's Center for Computational Toxicology and Exposure (CCTE), is designed to test the chemicals' ability to displace T4 from the TTR protein. TTR (0.5uM) is incubated in presence of test chemical for 2 hours during which disrupting chemicals displace ANSA from the TTR protein. Results read fluorescence at 380 excitation and 475 emission.

| Structure (SMILES) | AC50 | outcome |
| --- | --- | --- |
| CC1(C)CCC(=Cc2ccc(Cl)cc2)C1(O)Cn1cncn1 (stereo not given) | 36.4 µM (active) |  |
| OC(c1ccc(Cl)cc1)(c1ccc(Cl)cc1)C(Cl)(Cl)Cl | 5.3 µM (active) |  |
| CCCCC(O)(Cn1cncn1)c1ccc(Cl)cc1Cl (stereo not given) | 11.3 µM (active) |  |
| C=C(C)CN(CC)c1c([N+](=O)[O-])cc(C(F)(F)F)cc1[N+](=O)[O-] | 8.89 µM (active) |  |
| CCOP(=O)(OCC)Oc1nc(Cl)c(Cl)cc1Cl | 14.9 µM (active) |  |
| CCOC(=O)C(C)OC(=O)c1cc(Oc2ccc(C(F)(F)F)cc2Cl)ccc1[N+](=O)[O-] (stereo not given) |  | inactive |
| CCCN(CC)CC1COC2(CCC(C(C)(C)C)CC2)O1 (stereo not given) |  | inactive |
| Cn1c(-c2ccccc2)cc(-c2ccccc2)[n+]1C |  | inactive |
| CC(C)Oc1cccc(NC(=O)c2ccccc2C(F)(F)F)c1 | 50 µM (active) |  |
| CCCCOCN(C(=O)CCl)c1c(CC)cccc1CC | 19.1 µM (active) |  |
